Measured values as given in PMC5540273 (PLoS ONE, 2017).

Columns and labels:
Details in all cases: concentration: 1 μM, replicates: in singlicate; n = 1
GRK4 = system: GRK4
GRK7 = system: GRK7
GSK3A = system: GSK3A
GSK3B = system: GSK3B
HASPIN = system: T1, HASPIN
T1 construct: gene GSG2

HCK = system: HCK
HIPK1 = system: HIPK1
HIPK2 = system: HIPK2
HIPK3 = system: HIPK3
HIPK4 = system: HIPK4
HPK1 = system: HPK1
HUNK = system: HUNK
ICK = system: ICK
IGF1R = system: IGF1R
IKK-alpha = system: T2, IKK-alpha
T2 construct: gene CHUK

IKK-beta = system: T3, IKK-beta
T3 construct: gene IKBKB

IKK-epsilon = system: T4, IKK-epsilon
T4 construct: gene IKBKE

INSRR = system: INSRR
INSR = system: INSR
IRAK1 = system: IRAK1
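Note: KINOMEscan kinase panel screen.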

SMILES	%Inh (GRK4) [%]	%Inh (GRK7) [%]	%Inh (GSK3A) [%]	%Inh (GSK3B) [%]	%Inh (HASPIN) [%]	%Inh (HCK) [%]	%Inh (HIPK1) [%]	%Inh (HIPK2) [%]	%Inh (HIPK3) [%]	%Inh (HIPK4) [%]	%Inh (HPK1) [%]	%Inh (HUNK) [%]	%Inh (ICK) [%]	%Inh (IGF1R) [%]	%Inh (IKK-alpha) [%]	%Inh (IKK-beta) [%]	%Inh (IKK-epsilon) [%]	%Inh (INSRR) [%]	%Inh (INSR) [%]	%Inh (IRAK1) [%]
Cc1ccc(C(=O)NCC(N)=O)cc1-n1c(C)cc(OCc2ccc(F)cc2F)c(Br)c1=O	0	0	58	0	0	21	46	0	0	0	0	0	0	5	0	0	0	0	0	0
NS(=O)(=O)c1cccc(-c2ccc3ncc(N4CCOCC4)nc3c2)c1 [GSK1535721]	0	0	19	0	36	0	10	0	1	0	37	0	0	2	0	0	34	0	7	1
O=C(NCCCN1CCOCC1)c1cccc(Nc2nccc(Nc3ccc(Oc4ccccc4)cc3)n2)c1 [GW663929]	0	0	21	0	0	96.9	14	0	0	5	8	0	0	0	0	0	0	0	15	28
COc1ccc(Nc2ncc(C#N)c(Nc3ccccc3C(N)=O)n2)cc1N1CCN(C)CC1.Cl [GSK1558669]	96	46	99.8	99.8	88	98.8	100	98.8	99.8	89	96.4	0	97.6	99.6	97.8	88	93.8	100	99.9	99.8
NCC(NC(=O)c1cc(-c2cn[nH]c2)c(-c2ccnc3[nH]ccc23)s1)c1ccccc1.O=C(O)C(F)(F)F.O=C(O)C(F)(F)F (centres unmarked) [GSK1325775]	64	51	38	48	84	0	88	96.7	98.4	94.8	63	0	3	0	54	79	24	0	3	93.6
Cc1ccc(NC(=O)c2ccnc(N3CCN(C)CC3)c2)cc1-c1ccc(C(=O)NCC2CC2)cc1 [GW775604]	15	0	0	0	0	9	0	0	0	0	0	34	0	0	0	0	0	0	0	0
COc1cc2ncn(-c3cc(OCc4sccc4Cl)c(C(N)=O)s3)c2cc1OC [GSK448459]	30	0	0	6	5	0	44	28	23	69	52	0	12	0	0	0	0	0	0	35
O=c1cc(N2CCOCC2)nc2n(Cc3cccc4ccccc34)ccn12 [GSK2333389]	0	0	9	10	0	0	0	0	21	5	5	0	0	4	29	17	0	0	0	13
O=C(NOCC1CC1)c1ccc(F)c(F)c1Nc1ccc(I)cc1Cl	0	0	0	0	30	0	0	0	0	0	12	0	100	0	46	35	0	0	0	0
Cc1cccc(Cn2ccn3c(=O)cc(N4CCOCC4)nc23)c1 [GSK2297542]	0	0	10	3	0	0	28	0	30	15	37	0	5	29	0	0	15	0	9	20
